The list is not random: actives were taken first. Their share in the collection is about 4.1%.
aSyn UTR inh – MLPCN primary screen, SNCA 5' untranslated region; 300,000 tested, 0.82% active; inhibition, % (tested at 7.5 µM); alpha-synuclein 5'UTR reporter, inhibitor activity; in the data active = inhibition above about 60%;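 note: H4 neuroglioblastoma cells stably carrying SNCA 5'UTR luciferase fusion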
Mdm2 MdmX PPI – disrupts the human Mdm2-MdmX interaction; SaOS-2 split-luciferase Mdm2/MdmX complementation, luminescence; inhibition, % at 8 µM; 330,000 tested, 3% active;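 active = inhibition of at least 50% at 8 µM in the primary screen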
Beta cell apopt – beta cell apoptosis inhibition; INS-1E cytokine-induced death, ATP luminescence, 48 h; percent of positive-control rescue, neutral wells zero; protection from apoptosis, % (no concentration beside the values); 300,000 tested, 0.8% active; AID 435005;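 active = Every replicate reaches about 75%, or at least half do and their mean reaches it too, limit read from the data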;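 note: higher means more ATP so stronger rescue from cytokine killing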
A1 inh – inhibitors of the anti-apoptotic protein A1, read as caspase activation; MEF A1-2A-BIM cells, Caspase-Glo 3/7 luminescence, 3 h; percent of clofoctol response, vehicle zero; caspase activation, % (test concentration not listed); 330,000 tested, 0.066% active;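 active = over half of replicate activation scores above 10%, or exactly half above 10 with the replicate mean above 10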
CSC inhib – cancer stem cell inhibition | inhibition, % at 7.5 µM | cancer stem cell-like cells viability, luminescence | AID 2717 | 300,000 tested, 1.1% active; in the data active = inhibition above about 75%; tested in HMLE shEcad cells
Mdm2-MdmX conf – human Mdm2/MdmX binding inhibition, confirmed. 10,000 tested, 55% active. shares compounds with Mdm2 MdmX PPI. inhibition, % at 8 µM. AID 489028. luminescent assay; in the data active = inhibition above about 40%
FLuc counter – inhibits full-length luciferase, flagging false Mdm2/MdmX hits; AID 504607; inhibition, % at 8 µM; SaOS-2 full-length luciferase counterscreen, luminescence; shares compounds with Mdm2 MdmX PPI; 6,200 tested, 77% active;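 active = mean inhibition at 8 µM reaching about 37%, which flags the compound as non-specific, limit read from the data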;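 note: p53-null SaOS-2 cells with luciferase driven by a doxycycline-inducible promoter; compound on cells about two nights before reading with doxycycline added after day one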
A number is an active result; n = inactive; u = inconclusive; x = no result shown.

SMILES	aSyn UTR inh	Mdm2 MdmX PPI	Beta cell apopt	A1 inh	CSC inhib	Mdm2-MdmX conf	FLuc counter
CS(=O)(=O)c1nc(-c2ccco2)cc(C(F)(F)F)n1	n	100.5	80.0	u	112.0	100.5	n
CC(=O)c1c(C)[nH]c(C(=O)OCC(=O)Nc2cccc(S(=O)(=O)N3CCCC3)c2)c1C	n	n	n	n	n	x	x
O=C(Nc1cccc(-c2ccc(N3CCOCC3)nn2)c1)c1ccc(F)cc1F	n	n	x	n	n	x	x
COCCNC(=O)CSc1nc2cc(OC)c(OC)cc2c(=O)n1Cc1ccc(OC)cc1	n	n	n	n	n	x	x
O=C(Nc1cccc(NC(=O)c2ccccc2Cl)c1)c1ccc([N+](=O)[O-])o1	85.8	60.6	96.1	n	n	58.0	42.4
Cc1ccc(NC(=O)COC(=O)c2ccc(-n3cccn3)cc2)cc1C	x	n	x	x	x	x	x
COc1ccc2[nH]cc(CCNC(=O)Nc3ccccc3C)c2c1	n	n	n	n	n	x	x
CC(C)(C)c1ccc(COn2ccnc2)cc1	n	n	n	n	n	x	x
COC(=O)[C@@]1(C)[C@H]2C(=O)N(Cc3ccccc3)C(=O)[C@H]2[C@H]2CN=C(SCc3ccc(C#N)cc3)N21	x	71	x	x	x	70	51
Cc1ccc(NC(=O)c2cc(-c3ccc(C)c(C)c3O)n[nH]2)cc1C	n	n	n	n	n	x	x
CC[C@]12c3[nH]c4cc(CCC(=O)N(C)C)ccc4c3CCN1C(=O)[C@@H](CC(=O)NC/C=C(\C)CCC=C(C)C)C[C@@H]2C(=O)N1CCN(C(=O)C2CC2)CC1	x	n	x	x	x	x	x
CC(C)(C)[C@H]1C=C(C(=O)NCc2nc3ccccc3[nH]2)O[C@@H](OCc2ccc(CO)cc2)C1	n	53	n	n	n	54	93
COc1ccc(CCNc2c(C)c(C)nc3ncnn23)cc1	n	50	100	n	x	46	69
CN(C)CCCN(C(=O)CCc1ccccc1)c1nc2ccc(Br)cc2s1	n	58	n	n	n	n	52
O=C(c1ccco1)N1CCN(C(c2coc3ccc(Cl)cc3c2=O)c2nnnn2C2CCCC2)CC1 (stereo not given)	n	50	n	n	n	n	x
Cc1ccc2nc(NC(=O)C3CCN(S(=O)(=O)c4cccc5nsnc45)CC3)sc2c1	n	55.0	n	n	n	n	x
O=C(Nc1ccc(OC(F)F)cc1)c1ccccn1	n	n	n	n	x	x	x
O=C(COC(=O)c1ccc(Cl)c([N+](=O)[O-])c1)NC1CCCC1	n	n	n	n	n	x	x
CCN(C(=O)CSc1nc2cc(S(=O)(=O)N(CC)CC)ccc2n1CC)C1CCS(=O)(=O)C1 (stereo not given)	n	n	n	n	n	x	x
COC(=O)[C@@]12CCCCN1[C@H](c1ccc(-c3cccc(Cl)c3)c(OC)c1)[C@H]1C(=O)N(C)C(=O)[C@H]12	n	n	n	n	n	x	x
CC1CCN(S(=O)(=O)c2ccc3c(c2)N(CC(=O)NCCN2C(C)CCCC2C)C(=O)CS3)CC1 (stereo not given)	n	n	n	n	n	x	x
CC1CCCCN1C(=O)c1cccc(NC2=C(Cl)C(=O)N(Cc3ccccc3)C2=O)c1 (stereo not given)	x	75.9	n	n	n	n	x
Cc1ccc2oc(C(=O)NCc3ncc(C)[nH]3)c(C)c2c1	n	n	n	n	n	x	x
CCCOc1ccc(C(=O)C(CN2CCOCC2)c2ccccc2)cc1 (stereo not given)	n	91	79	n	n	84	n
Fc1ccc(-c2nc(-c3cccs3)[nH]c2-c2ccc(F)cc2)cc1	n	51.6	n	n	n	n	78.5
SMILES	aSyn UTR inh	Mdm2 MdmX PPI	Beta cell apopt	A1 inh	CSC inhib	Mdm2-MdmX conf	FLuc counter
C/C(CC(=O)Nc1cc(C)ccn1)=N\NC(=O)c1cccc(C)c1	n	n	n	n	n	x	x
N#C/C(C(=O)NCCc1ccccc1)=C1/N=C(NC(=O)c2cccs2)c2ccccc21	n	n	n	n	n	x	x
CCN(C[C@H]1N[C@@](CC)(C(=O)OC)[C@H]2C(=O)N(Cc3ccccc3)C(=O)[C@@H]12)C(=O)Nc1ccc(Cl)cc1	x	60.4	x	x	x	62.0	58.0
C=CCN(CC=C)S(=O)(=O)c1ccc(NC(=S)NC(=O)C2CC2)cc1	n	n	n	n	n	x	x
COc1ccc(OC)c(N(CC(=O)NCCSCc2ccc(C)cc2)S(C)(=O)=O)c1	n	n	n	n	n	x	x
Cc1cnc(C(=O)OCC(=O)c2ccc[nH]2)cn1	n	n	n	n	x	x	x
O=C(Nc1ccccc1)C1=C[C@@H](C2CCCCC2)C[C@@H](OCc2ccc(CO)cc2)O1	n	96	n	n	n	76	n
CCc1ccc(Oc2coc3cc(OCC(=O)Nc4cc(C)ccc4C)ccc3c2=O)cc1	u	52.2	n	n	n	n	x
O=[N+]([O-])c1cccnc1N1CCC(c2cc(-c3ccc(Cl)cc3)n[nH]2)CC1	n	54	n	n	101	n	x
CCOC(=O)c1nnc(-c2ccccc2)nc1Sc1c(Cl)cccc1Cl	n	n	n	n	n	x	x
CCOc1ccccc1C(=O)OCC(=O)Nc1cc(S(=O)(=O)N2CCOCC2)ccc1C	x	n	x	x	x	x	x
Cc1cc(NC(=O)/C=C/C(=O)N(CC(=O)NC2CCCC2)c2cccc3ccccc23)no1	n	53	n	n	n	n	x
O=[N+]([O-])c1ccc(-c2nc(-c3cccs3)c(-c3cccs3)[nH]2)cc1	n	55.7	n	n	n	n	x
N#Cc1ccc(C(=O)Nn2cnnc2)cc1	n	n	n	n	n	x	x
O=C(Nc1nc2ccc(C(=O)N3CCCCC3)cc2s1)C1CCCCC1	n	51.0	n	n	n	57.4	79.2
COc1ccc(NC(=O)C2CCN(S(=O)(=O)c3ccc(N4CCCC4=O)cc3)CC2)cc1OC	n	n	n	n	n	x	x
O=C(CCS(=O)(=O)c1ccc(F)cc1)Nc1nc(-c2ccncc2)cs1	n	89	n	n	n	68	n
CCCCC(=O)NC(c1ccc(OC)c(OC)c1)c1c(O)ccc2ccccc12 (stereo not given)	n	n	n	n	n	x	x
Cc1ccc(-n2c(-c3ccccc3)c[n+]3c2CCc2ccccc2-3)c(C)c1	x	81.8	129.6	n	n	65.5	n
O=C(NNC(=O)c1cc(-c2ccc(Cl)cc2)nc2ccccc12)c1csc(N2CCOCC2)n1	n	n	n	n	n	x	x
CCOc1ccc(CCNC(=O)Cn2ncn3nc(-c4ccc(OC)cc4)cc3c2=O)cc1OCC	n	59.1	x	n	n	n	x
C[C@H]1CN([C@@H](C)CO)C(=O)Cc2cc(NC(=O)CCC(F)(F)F)ccc2O[C@H]1CN(C)Cc1ccc(-c2ccccc2)cc1	x	55	n	n	123	n	x
COc1ccc(NC(=O)c2cc3c(=O)n(C)c4ccccc4c3n2C)cc1OC	n	59	n	n	n	n	x
COc1ccc(-c2cc3nc4n(c(=O)c3s2)CCC4)cc1	u	n	n	n	n	x	x
CN(C)c1ccc(C(=O)N/N=C/c2cc(Br)cc(Br)c2O)cc1	n	80.4	n	n	n	86.2	53.7
COc1ccc(C(=O)Nc2ncc3c(n2)CC(C)CC3=O)cc1 (stereo not given)	n	n	n	n	n	x	x
Cc1cc(C(C)(C)C)cc(C)c1Cn1c2[n+](c3ccc(C(F)(F)F)cc31)CCCCC2	n	72	86	n	n	48	50
CCCN1CCC(NC(=O)C2CC=CCC2C(=O)O)CC1 (stereo not given)	n	n	x	n	x	x	x
Cc1ccsc1C(=O)N1CCCC(N(C)Cc2ccccc2)C1 (stereo not given)	n	n	n	n	n	x	x

Bioassay records: PubChem BioAssay, several laboratories
